This note sets out measurements from PMC7862700, “An all-to-all approach to the identification of sequence-specific readers for epigenetic DNA modifications on cytosine”.

Holding throughout (test): DAPPL (digital affinity profiling via proximity ligation, sequencing); 10 mM Tris-HCl pH 7.5, 50 mM NaCl, 1 mM DTT, 4% glycerol, room temperature, 30 min; GST-TFs on glutathione beads, 16-mer random dsDNA library, 0.1% formaldehyde crosslink after washing; high values mean tight binding
One experiment has as its target T1, FLI1 (Homo sapiens, UniProt Q01543 1-452).
T1 sequence: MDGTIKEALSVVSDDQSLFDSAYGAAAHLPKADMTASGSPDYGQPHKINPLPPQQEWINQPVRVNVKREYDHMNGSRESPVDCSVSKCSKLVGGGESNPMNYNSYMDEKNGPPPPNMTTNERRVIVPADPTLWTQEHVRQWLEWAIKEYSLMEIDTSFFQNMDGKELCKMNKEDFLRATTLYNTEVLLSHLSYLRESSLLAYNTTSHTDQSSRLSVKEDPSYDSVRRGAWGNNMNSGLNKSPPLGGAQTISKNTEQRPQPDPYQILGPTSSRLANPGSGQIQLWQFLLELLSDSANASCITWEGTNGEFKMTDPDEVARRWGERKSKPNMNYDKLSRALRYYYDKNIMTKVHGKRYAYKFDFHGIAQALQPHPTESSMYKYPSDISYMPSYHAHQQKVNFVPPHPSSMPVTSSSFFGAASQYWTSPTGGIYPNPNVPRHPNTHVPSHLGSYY
The following applies: protein: recombinant; tags: N-terminal GST; dsDNA, one strand shown. In short, it runs like this: (§1)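 In yeast, human transcription factors were expressed with a GST fusion, then pulled down on glutathione beads and given DNA barcodes. Pooled with a tag-only sample, they were exposed to 200 nmole of a 16-mer random double-stranded DNA library (Tris/NaCl/DTT/glycerol buffer, room temperature, 30 min), washed, crosslinked with 0.1% formaldehyde, proximity-ligated using BsaI/T4 ligase for 1 h at 37 °C, PCR-amplified and read on an Illumina NextSeq500. Each hexamer's frequency of reads for a factor, divided by the matching frequency for the tag-only sample, gives the binding signal.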

Another experiment addresses T2, ELK1 (Homo sapiens, UniProt P19419 1-428).
T2 sequence: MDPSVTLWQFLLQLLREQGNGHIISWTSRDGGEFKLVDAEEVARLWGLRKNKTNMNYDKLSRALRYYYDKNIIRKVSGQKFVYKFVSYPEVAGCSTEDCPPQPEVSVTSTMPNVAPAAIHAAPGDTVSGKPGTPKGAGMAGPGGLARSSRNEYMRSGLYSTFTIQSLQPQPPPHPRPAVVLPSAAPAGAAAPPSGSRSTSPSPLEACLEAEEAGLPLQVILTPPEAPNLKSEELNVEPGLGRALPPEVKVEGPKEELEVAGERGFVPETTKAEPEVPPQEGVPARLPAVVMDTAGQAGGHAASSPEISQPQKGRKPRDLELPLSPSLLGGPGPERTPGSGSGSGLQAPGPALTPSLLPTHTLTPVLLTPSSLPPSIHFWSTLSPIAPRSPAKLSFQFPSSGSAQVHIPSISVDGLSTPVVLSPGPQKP
The settings on record: protein: recombinant; tags: N-terminal GST; dsDNA, one strand shown. Summed up:
as §1

For another experiment, the target named is T3, GABPA (Homo sapiens, UniProt Q06546 1-454).
T3 sequence: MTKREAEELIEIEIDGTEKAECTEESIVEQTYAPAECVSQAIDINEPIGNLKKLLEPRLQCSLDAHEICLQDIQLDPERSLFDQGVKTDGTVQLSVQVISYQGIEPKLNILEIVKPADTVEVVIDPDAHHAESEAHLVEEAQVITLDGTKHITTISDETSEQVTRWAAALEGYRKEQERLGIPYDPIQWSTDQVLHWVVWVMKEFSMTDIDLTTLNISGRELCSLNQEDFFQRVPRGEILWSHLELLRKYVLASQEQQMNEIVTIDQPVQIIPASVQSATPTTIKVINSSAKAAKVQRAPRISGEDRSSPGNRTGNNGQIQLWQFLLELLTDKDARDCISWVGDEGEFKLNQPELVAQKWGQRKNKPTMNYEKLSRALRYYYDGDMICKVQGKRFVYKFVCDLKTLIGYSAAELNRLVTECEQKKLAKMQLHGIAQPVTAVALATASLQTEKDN
The settings on record: protein: recombinant; tags: N-terminal GST; dsDNA, one strand shown. Summed up:
as §1

The target in the next experiment is T4, ERG (Homo sapiens, UniProt P11308 1-479).
T4 sequence: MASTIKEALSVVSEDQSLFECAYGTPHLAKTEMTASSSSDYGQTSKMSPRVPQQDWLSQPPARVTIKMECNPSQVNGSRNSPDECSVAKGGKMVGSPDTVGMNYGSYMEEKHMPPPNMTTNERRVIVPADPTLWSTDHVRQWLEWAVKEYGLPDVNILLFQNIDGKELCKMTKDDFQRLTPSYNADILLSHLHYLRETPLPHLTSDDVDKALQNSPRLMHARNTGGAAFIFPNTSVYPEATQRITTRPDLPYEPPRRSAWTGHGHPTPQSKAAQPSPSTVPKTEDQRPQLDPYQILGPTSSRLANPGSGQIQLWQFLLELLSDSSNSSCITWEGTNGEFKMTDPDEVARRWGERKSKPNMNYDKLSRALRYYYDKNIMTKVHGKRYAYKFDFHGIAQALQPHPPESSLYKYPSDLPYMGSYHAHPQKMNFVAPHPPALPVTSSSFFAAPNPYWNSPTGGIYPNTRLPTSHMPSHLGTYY
The following applies: protein: recombinant; tags: N-terminal GST; dsDNA, one strand shown. In short, it runs like this:
as §1

The next experiment has as its target ELF1 (Homo sapiens, UniProt P32519 1-619). The settings on record: protein: recombinant; tags: N-terminal GST; dsDNA, one strand shown. Summed up:
as §1

In a further experiment the target is T5, EHF (Homo sapiens, UniProt Q9NZC4 1-300).
T5 sequence: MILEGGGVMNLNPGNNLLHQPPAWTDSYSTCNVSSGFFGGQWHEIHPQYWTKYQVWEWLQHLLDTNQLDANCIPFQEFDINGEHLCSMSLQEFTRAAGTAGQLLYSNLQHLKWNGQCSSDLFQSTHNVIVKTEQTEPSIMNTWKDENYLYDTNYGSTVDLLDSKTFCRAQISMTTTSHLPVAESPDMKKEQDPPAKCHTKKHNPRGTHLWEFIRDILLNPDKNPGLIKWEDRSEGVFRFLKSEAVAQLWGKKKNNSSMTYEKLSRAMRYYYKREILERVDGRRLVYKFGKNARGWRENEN
The following applies: protein: recombinant; tags: N-terminal GST; dsDNA, one strand shown. Summed up: as §1

Another experiment concerns the target SPI1 (Homo sapiens, UniProt P17947 1-270). The following applies: protein: recombinant; tags: N-terminal GST; dsDNA, one strand shown. In short, it runs like this:
as §1

The next experiment concerns the target SPIB (Homo sapiens, UniProt Q01892 1-262). The settings on record: protein: recombinant; tags: N-terminal GST; dsDNA, one strand shown. Summed up: as §1
The target of the next experiment is T6, ELK3 (Homo sapiens, UniProt P41970 1-407).
T6 sequence: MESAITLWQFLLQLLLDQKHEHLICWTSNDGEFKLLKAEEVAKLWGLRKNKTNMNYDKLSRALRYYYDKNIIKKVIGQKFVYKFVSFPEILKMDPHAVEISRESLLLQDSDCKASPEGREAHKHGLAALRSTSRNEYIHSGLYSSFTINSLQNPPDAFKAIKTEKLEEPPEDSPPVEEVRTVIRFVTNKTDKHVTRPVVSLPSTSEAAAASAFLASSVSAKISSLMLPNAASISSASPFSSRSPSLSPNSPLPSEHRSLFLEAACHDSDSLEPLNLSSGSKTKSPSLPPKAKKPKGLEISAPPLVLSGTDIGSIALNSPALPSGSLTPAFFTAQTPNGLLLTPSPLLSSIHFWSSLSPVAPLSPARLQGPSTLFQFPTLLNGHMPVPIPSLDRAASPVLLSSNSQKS
The settings on record: protein: recombinant; tags: N-terminal GST; dsDNA, one strand shown. In short, it runs like this: as §1

The next experiment concerns the target T7, FEV (Homo sapiens, UniProt Q99581 1-238).
T7 sequence: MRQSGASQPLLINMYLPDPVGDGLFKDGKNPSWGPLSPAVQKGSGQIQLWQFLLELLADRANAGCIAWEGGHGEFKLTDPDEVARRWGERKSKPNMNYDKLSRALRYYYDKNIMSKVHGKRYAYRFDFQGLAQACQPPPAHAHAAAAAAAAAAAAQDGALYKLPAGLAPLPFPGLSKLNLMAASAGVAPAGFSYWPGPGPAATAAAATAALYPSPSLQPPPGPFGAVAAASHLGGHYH
The following applies: protein: recombinant; tags: N-terminal GST; dsDNA, one strand shown. Summed up: as §1

The target in a further experiment is ETV5 (Homo sapiens, UniProt P41161 1-510). The following applies: protein: recombinant; tags: N-terminal GST; dsDNA, one strand shown. In short, it runs like this:
as §1

The next experiment concerns the target HSF1 (Homo sapiens, UniProt Q00613 1-529). The settings on record: protein: recombinant; tags: N-terminal GST; chain copies: 3; dsDNA, one strand shown. In short, it runs like this:
as §1

For a further experiment, the target named is T8, SPIC (Homo sapiens, UniProt Q8N5J4 1-248).
T8 sequence: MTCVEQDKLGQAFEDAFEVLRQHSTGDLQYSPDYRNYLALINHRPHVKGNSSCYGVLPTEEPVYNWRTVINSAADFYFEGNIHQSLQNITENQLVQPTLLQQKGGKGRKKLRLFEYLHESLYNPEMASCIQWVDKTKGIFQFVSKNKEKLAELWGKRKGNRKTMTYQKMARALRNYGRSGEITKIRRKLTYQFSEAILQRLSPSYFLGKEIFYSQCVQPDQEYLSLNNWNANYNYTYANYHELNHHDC
The settings on record: protein: recombinant; tags: N-terminal GST; dsDNA, one strand shown. Summed up: as §1

The target of another experiment is ELF4 (Homo sapiens, UniProt Q99607 1-663). The following applies: protein: recombinant; tags: N-terminal GST; dsDNA, one strand shown. Summed up:
as §1

The next experiment addresses T9, ELK4 (Homo sapiens, UniProt P28324-2 1-405).
T9 sequence: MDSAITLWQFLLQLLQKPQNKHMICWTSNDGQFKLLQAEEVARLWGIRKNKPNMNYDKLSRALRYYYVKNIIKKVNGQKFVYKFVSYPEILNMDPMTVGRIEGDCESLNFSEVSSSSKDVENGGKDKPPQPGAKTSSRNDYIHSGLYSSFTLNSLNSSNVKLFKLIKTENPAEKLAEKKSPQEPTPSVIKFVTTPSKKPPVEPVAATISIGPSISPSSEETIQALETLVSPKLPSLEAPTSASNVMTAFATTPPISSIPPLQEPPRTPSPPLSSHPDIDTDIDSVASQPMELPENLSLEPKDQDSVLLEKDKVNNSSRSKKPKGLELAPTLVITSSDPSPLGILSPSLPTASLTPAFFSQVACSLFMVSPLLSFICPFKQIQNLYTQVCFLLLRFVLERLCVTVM
The settings on record: protein: recombinant; tags: N-terminal GST; dsDNA, one strand shown. Summed up:
as §1

A further experiment concerns the target T10, ETV2 (Homo sapiens, UniProt O00321 1-342).
T10 sequence: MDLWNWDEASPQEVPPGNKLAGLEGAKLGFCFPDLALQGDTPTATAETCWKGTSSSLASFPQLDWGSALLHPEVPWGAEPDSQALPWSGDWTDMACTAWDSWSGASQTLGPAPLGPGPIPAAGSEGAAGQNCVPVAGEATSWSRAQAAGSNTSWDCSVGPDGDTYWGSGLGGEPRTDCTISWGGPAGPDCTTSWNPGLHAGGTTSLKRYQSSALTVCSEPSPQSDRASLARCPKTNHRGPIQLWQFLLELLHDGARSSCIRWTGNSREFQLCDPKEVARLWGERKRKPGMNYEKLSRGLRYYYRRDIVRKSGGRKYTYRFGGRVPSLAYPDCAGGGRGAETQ
The settings on record: protein: recombinant; tags: N-terminal GST; dsDNA, one strand shown. In short, it runs like this:
as §1

For the next experiment, the target named is T11, ELF3 (Homo sapiens, UniProt P78545 1-371).
T11 sequence: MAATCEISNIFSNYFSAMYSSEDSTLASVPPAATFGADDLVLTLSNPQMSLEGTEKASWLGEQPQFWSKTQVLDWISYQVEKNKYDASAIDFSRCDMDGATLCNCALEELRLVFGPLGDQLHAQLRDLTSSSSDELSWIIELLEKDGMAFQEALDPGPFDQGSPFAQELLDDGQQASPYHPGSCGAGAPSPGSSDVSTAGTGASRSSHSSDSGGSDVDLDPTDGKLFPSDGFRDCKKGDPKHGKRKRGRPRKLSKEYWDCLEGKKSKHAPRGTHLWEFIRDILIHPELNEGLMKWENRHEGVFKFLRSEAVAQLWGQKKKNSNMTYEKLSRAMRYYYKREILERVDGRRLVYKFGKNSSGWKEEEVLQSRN
The following applies: protein: recombinant; tags: N-terminal GST; dsDNA, one strand shown. In short, it runs like this:
as §1

The next experiment concerns the target CRX (Homo sapiens, UniProt O43186 1-299). The settings on record: protein: recombinant; tags: N-terminal GST; dsDNA, one strand shown. In short, it runs like this:
as §1

The next experiment addresses ETV1 (Homo sapiens, UniProt P50549 1-477). The following applies: protein: recombinant; tags: N-terminal GST; dsDNA, one strand shown. In short, it runs like this:
as §1

HSF1, sequence (Q00613 whole entry): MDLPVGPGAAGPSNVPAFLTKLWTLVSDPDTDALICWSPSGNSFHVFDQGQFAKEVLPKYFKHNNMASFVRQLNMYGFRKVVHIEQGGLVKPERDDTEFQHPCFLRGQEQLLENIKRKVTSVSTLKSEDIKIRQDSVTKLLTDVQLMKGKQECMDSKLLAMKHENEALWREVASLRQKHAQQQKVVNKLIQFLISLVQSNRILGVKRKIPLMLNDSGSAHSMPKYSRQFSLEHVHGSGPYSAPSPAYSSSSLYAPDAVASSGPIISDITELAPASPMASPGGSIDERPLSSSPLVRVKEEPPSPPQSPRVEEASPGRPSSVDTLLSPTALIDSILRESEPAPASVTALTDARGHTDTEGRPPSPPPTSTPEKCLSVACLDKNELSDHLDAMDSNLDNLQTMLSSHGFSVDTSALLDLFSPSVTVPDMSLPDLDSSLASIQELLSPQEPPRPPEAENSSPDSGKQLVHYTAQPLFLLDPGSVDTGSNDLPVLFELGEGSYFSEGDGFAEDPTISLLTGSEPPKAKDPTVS
CRX, sequence (O43186 whole entry): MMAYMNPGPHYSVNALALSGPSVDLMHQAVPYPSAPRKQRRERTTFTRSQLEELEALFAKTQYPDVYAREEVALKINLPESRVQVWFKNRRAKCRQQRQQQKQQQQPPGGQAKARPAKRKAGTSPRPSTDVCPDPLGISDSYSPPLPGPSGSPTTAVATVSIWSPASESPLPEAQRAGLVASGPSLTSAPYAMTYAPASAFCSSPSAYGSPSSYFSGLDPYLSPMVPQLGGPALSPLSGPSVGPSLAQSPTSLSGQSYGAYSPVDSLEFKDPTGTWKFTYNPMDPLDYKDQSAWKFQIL
SPIB, sequence (Q01892 whole entry): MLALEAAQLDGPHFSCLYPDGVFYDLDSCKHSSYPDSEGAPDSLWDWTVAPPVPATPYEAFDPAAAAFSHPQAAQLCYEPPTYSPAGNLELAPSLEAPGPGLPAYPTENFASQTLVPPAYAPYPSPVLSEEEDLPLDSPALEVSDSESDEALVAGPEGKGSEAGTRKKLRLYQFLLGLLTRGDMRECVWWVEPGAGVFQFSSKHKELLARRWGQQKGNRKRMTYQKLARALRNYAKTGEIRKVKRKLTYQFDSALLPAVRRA
ELF4, sequence (Q99607 whole entry): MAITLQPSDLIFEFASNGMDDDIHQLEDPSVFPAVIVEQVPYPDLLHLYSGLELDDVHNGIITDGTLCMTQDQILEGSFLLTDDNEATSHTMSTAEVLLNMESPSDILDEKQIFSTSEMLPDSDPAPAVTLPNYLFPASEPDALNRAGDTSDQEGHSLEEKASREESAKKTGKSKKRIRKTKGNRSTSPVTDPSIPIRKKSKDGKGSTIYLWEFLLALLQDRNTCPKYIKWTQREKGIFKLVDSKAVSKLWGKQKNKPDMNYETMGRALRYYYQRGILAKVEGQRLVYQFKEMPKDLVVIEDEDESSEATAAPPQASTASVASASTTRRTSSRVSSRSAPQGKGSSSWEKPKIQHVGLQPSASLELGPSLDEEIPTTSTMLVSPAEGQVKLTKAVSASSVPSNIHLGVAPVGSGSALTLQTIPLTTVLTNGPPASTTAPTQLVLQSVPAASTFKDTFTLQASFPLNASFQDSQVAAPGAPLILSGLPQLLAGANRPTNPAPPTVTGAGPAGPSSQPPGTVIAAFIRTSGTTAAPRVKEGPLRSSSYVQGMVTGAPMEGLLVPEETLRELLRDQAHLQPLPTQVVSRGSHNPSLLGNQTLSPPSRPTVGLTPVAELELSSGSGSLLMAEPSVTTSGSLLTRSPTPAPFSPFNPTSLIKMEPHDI
ELF1, sequence (P32519 whole entry): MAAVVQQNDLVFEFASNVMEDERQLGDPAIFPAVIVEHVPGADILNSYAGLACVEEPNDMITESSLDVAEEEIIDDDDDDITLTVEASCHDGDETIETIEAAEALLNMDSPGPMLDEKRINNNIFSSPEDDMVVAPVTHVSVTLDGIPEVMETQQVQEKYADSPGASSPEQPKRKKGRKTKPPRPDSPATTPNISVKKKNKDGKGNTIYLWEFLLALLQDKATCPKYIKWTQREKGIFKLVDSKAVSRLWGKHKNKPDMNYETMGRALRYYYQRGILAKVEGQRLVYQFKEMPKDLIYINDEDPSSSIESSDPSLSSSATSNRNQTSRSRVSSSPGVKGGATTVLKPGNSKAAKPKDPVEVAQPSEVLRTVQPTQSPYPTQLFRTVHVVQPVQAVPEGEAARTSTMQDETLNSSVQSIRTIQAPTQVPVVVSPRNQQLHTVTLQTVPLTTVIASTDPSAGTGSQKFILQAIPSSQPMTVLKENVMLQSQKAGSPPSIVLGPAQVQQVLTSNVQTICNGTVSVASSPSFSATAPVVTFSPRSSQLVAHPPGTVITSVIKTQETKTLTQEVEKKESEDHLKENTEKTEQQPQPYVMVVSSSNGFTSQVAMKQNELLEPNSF
ETV1, sequence (P50549 whole entry): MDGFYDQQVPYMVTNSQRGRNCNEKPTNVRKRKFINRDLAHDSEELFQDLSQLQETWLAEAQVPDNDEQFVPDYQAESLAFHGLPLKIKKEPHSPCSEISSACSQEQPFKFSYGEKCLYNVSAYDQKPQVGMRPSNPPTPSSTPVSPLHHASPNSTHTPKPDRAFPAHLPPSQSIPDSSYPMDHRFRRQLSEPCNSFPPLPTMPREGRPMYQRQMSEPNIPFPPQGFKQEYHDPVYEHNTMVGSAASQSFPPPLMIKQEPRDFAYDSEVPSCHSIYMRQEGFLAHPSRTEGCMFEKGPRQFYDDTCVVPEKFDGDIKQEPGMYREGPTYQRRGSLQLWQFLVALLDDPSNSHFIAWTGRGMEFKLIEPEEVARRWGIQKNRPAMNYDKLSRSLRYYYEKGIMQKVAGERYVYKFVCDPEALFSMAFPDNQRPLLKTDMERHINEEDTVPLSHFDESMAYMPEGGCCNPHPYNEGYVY
ETV5, sequence (P41161 whole entry): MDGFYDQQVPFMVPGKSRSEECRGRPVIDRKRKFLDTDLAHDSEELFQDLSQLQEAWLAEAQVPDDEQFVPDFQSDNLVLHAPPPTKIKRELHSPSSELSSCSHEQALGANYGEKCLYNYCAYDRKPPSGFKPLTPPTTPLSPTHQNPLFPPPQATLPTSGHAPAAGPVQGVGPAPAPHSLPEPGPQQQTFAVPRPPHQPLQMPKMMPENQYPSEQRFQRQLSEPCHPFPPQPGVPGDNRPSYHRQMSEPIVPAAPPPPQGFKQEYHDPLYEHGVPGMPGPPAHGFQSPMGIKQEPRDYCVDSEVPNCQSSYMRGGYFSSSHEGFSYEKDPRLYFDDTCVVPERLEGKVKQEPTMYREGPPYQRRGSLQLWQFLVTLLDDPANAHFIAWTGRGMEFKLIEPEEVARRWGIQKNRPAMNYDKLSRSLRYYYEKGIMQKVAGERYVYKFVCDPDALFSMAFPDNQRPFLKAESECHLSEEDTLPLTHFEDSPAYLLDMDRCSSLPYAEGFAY

Turning to TTATAA, the binding signal is 1.21 fold enrichment (6-mer frequency, TF over GST control) with FLI1; 1.16 fold enrichment (6-mer frequency, TF over GST control) in the experiment with ELK1; 1.15 fold enrichment (6-mer frequency, TF over GST control) in the experiment with GABPA; 1.14 fold enrichment (6-mer frequency, TF over GST control) in the experiment with ERG; 1.14 fold enrichment (6-mer frequency, TF over GST control) with ELF1; 1.16 fold enrichment (6-mer frequency, TF over GST control) in the experiment with EHF. In addition, the binding signal in the experiment with SPI1 is 1.16 fold enrichment (6-mer frequency, TF over GST control); in the experiment with SPIB, 1.2 fold enrichment (6-mer frequency, TF over GST control); in the experiment with ELK3 it was 1.33 fold enrichment (6-mer frequency, TF over GST control); with FEV it was 1.16 fold enrichment (6-mer frequency, TF over GST control); with ETV5, 1.13 fold enrichment (6-mer frequency, TF over GST control); with HSF1 it was 1.79 fold enrichment (6-mer frequency, TF over GST control). Besides, the binding signal is 1.2 fold enrichment (6-mer frequency, TF over GST control) with SPIC; 1.11 fold enrichment (6-mer frequency, TF over GST control) with ELF4; 1.14 fold enrichment (6-mer frequency, TF over GST control) with ELK4; 1.12 fold enrichment (6-mer frequency, TF over GST control) with ETV2; 1.32 fold enrichment (6-mer frequency, TF over GST control) with ELF3; 2.9 fold enrichment (6-mer frequency, TF over GST control) with CRX. The binding signal with ETV1 is 1.13 fold enrichment (6-mer frequency, TF over GST control).
